Each structure is given as a SMILES string. Hit rate of the full screen: of about 360,000 compounds, about 2,600 (0.72%) were called active. The sample holds actives, similar compounds and a random draw of the others, so the mix is not that of the screen.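 The calls were made as follows: active = inhibition of the luminescence signal of 40% or more relative to plate controls, in a single-dose primary screen at 18.75 µM; inactive = the rest.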

This assay in a line: blockers of HIF-2a driven luciferase – luminescence, 786-0 RCC cells, primary screen (AID 624352). The following applies: 786-0 RCC cells HIF-2a reporter, overnight, at 18.8 µM, stronger effect = higher value.
As a reminder, the inhibition is the change of the read-out against control, counted positive when it falls. With `O=C(Oc1ccc(-c2nc(-c3ccccn3)no2)cc1)c1ccccc1`, the inhibition is 42.3% (active). The figure for `CC(C)c1ccc2c(c1)c(SC(C)(C)C)c(CC(C)(C)C(=O)O)n2Cc1ccc(Cl)cc1` is -26.8% (inactive); for `Cc1cc(Cl)c(S(=O)(=O)NCCC(=O)O)cc1OCC(N)=O` it is 0.473% (inactive); for `Cc1nc(N=C(N)N)nc2c(C)cccc12` it is 15% (inactive). The figure for `C=CCSc1nnc(N2C(=O)C(O)=C(C(=O)c3ccco3)C2c2ccc(F)cc2)s1` (centres undefined) is -55.2% (inactive); for `Cc1coc2c(O)cc3c(c12)OC1(N2CCCCC2)C(=O)NCCCC31` (centres undefined) it is 56.7% (active); for `CSc1ccccc1NC(=O)Cc1ccc(Br)cc1` it is -11.3% (inactive). As to `COc1ccc2c(c1)c(=Cc1ccc(N(C)C)cc1)c1cc(-c3ccccc3)[n+](C)n12`, the inhibition was 88.2% (active). For the molecule `CN(C)C(=O)c1ccc(NC(=O)c2ccccc2-c2ccccc2)cc1`, the inhibition was 19.3% (inactive). The figure for `Cc1cc(-c2n[nH]c(=S)n2/N=C/C(Br)=C/c2ccccc2)n[nH]1` is 87% (active); for `Cc1sc(NC(=S)NC(=O)c2cccs2)nc1-c1ccc(CC(C)C)cc1` it is -5.06% (inactive); for `CCOc1ccc(CN2CCN(Cc3ccc4cc(F)ccc4n3)CC2CCO)cc1` (centres undefined) it is 12.7% (inactive). The figure for `O=C(CCCN1C(=O)/C(=C/c2ccccc2)SC1=S)Nc1ccc(O)cc1` is 46.2% (active); for `Cc1ccc2nc(-c3ccccc3)c(CC3CCCCC3)n2c1` it is -173% (inactive).

Regarding `C[C@H]1Cn2cnc(C(=O)N[C@@H](Cc3c[nH]c4ccccc34)C(=O)OC(C)(C)C)c2C(=O)N1`, the inhibition was -4.95% (inactive). Consider `COCCn1c(SCC(=O)Nc2ccccc2F)nc2c(c1=O)SCC2`, for which the inhibition is 1.2% (inactive). As to `Cc1ccc(CNC(=O)COC(=O)C2CCC2)cc1`, the inhibition was 2.35% (inactive). With `CN(C)CCn1c2c(c(SCC(=O)Nc3ccccc3C(F)(F)F)nc1=O)CCCC2`, the inhibition was 11.7% (inactive).

As to `Cc1ccc(CN(C(=O)c2sc3ccccc3c2Cl)C2CCS(=O)(=O)C2)cc1` (centres undefined), the inhibition was 32% (inactive).

Turning to `O=C(COc1nsnc1N1CCOCC1)Nc1ccccc1Cl`, the inhibition was -40.8% (inactive). The figure for `CC[C@]1(c2ccccc2OC)C(=O)N(C(=O)OC)N1C(=O)OC` is 18.5% (inactive). For the molecule `Cc1cccc(NC(=O)C2CCCN(C(=O)Nc3ccc(F)cc3)C2)c1C` (centres undefined), the inhibition was 7.56% (inactive). The figure for `CCOc1ccc(CNC(=O)C2CCCN(c3nnc(C)c4c(C)n(-c5ccccc5)nc34)C2)cc1` (centres undefined) is 40.7% (active); for `OCCC#Cc1ccc(N2C(c3ccsc3)=Cc3ccc(F)cc3C2c2c[nH]c3ccccc23)cc1` (centres undefined) it is -21.5% (inactive). The figure for `Cc1cc(NS(=O)(=O)c2ccc(NC(=S)NC(=O)c3ccc(F)cc3Cl)cc2)no1` is 21.4% (inactive). With `Cc1ccc(-c2noc(-c3ccccc3C(=O)NCC3CCCO3)n2)cc1` (centres undefined) the figure was -126% (inactive); with `CN(CCc1ccccc1)C(=O)c1cccc(NC(=O)Cc2cccc(NC(=O)C3CCCN(C(=O)CCc4ccccc4)C3)c2)c1` (centres undefined), 1.76% (inactive). Take `Cc1cccc(CS(=O)(=O)c2ncc(Cl)c(C(=O)Nc3ccc(F)cc3)n2)c1`: the inhibition is 86.1% (active). As to `CCOC(=O)N1CCC(=NNC(N)=O)CC1`, the inhibition was 9.05% (inactive).

Regarding `O=C(O)C1C2C=CC(O2)C1C(=O)NCCc1cccc(Cl)c1` (centres undefined), the inhibition was -2.61% (inactive).

Turning to `COc1cc2c(C(=O)O)c(C)n(C)c2c2ccccc12`, the inhibition is -195% (inactive).

As for `O=C(c1ccccc1Cl)N(Cc1ccccc1F)N1C(=O)CCCC1=O`, the inhibition is 16.7% (inactive). The figure for `O=C(/C=C(O)/C=C/c1ccc(O)cc1)/C=C/c1ccc(O)cc1` is -18.9% (inactive); for `COc1ccc(C2/C=C\CN(CC(C)C)CC(=O)N2Cc2ccc(F)cc2)cc1` (centres undefined) it is 4.31% (inactive); for `Cc1ccc(N(Cc2cc(=O)[nH]c3ccccc23)C(=O)CCl)cc1` it is 45.7% (active). With `CC(=O)c1cccc(-c2cnc3c(NC=O)cc(-c4ccc(N(C)C)cc4)cn23)c1` the figure was -15.5% (inactive); with `Cc1ccc(C(=O)N2CC(=O)Nc3ccccc32)o1`, 14.2% (inactive).

As for `COc1cc(C(=O)NCc2nnc(SCC(=O)c3ccc(Cl)cc3)o2)cc(OC)c1OC`, the inhibition was 5.32% (inactive). With `O=C(CC12CC3CC(CC(C3)C1)C2)Nc1ccc2c(c1)COC2=O` the figure was -0.0166% (inactive). The figure for `Brc1ccc(CN2CC[C@H]3C=CCc4cccc(c43)C2)cc1` is 11.8% (inactive); for `CC(NC(=O)C(=O)NN=C1CCC(C(C)(C)C)CC1)c1ccccc1` (centres undefined) it is 13.2% (inactive). As to `C[C@]12c3[nH]c4ccc(Cl)cc4c3CCN1C(=O)[C@@H](CC(=O)NCCCn1ccnc1)C[C@@H]2C(=O)N1CCOCC1`, the inhibition is 6.91% (inactive). With `COc1ccccc1C(=O)c1ccccc1C(=O)c1ccccc1` the figure was 12% (inactive); with `CCN(C(=O)COC(=O)c1c(NC(C)=O)sc(C)c1C)C1CCS(=O)(=O)C1` (centres undefined), 12.6% (inactive); with `COc1ccc(CC(N)c2csc(NC(=O)Nc3ccc(C(C)C)cc3)n2)cc1` (centres undefined), 91.1% (active). In the case of `CCN(CC)CCOc1ccc2c(c1)C(=NNC(=O)c1ccccn1)c1cc(OCCN(CC)CC)ccc1-2`, the inhibition is 13.8% (inactive). In the case of `CSc1nc(-c2ccccc2)nc(C(Cl)Cl)n1`, the inhibition was 77.8% (active). With `CC(=O)Nc1ccc(C(=O)CSc2nnc(Cc3ccccc3)o2)cc1` the figure was -43.3% (inactive). The figure for `COC(=O)c1c(NC(=O)CCN2CCOCC2)sc2c1CCCC2` is 5.82% (inactive); for `CCc1ccccc1N(CC(=O)NCCSCc1ccco1)S(C)(=O)=O` it is 11.4% (inactive). The figure for `COc1cccc(C(NC(C)=O)c2nc(-c3cnc4ccccc4c3)cs2)c1` (centres undefined) is -32.9% (inactive).

In the case of `COc1ccc(Nc2ncnc3ccc(Br)cc23)c(OC)c1`, the inhibition was 75.3% (active).

Take `CCN1CCN(CCNC(=O)c2ccc3c(c2)NC(=O)/C(=C\c2cccc(Cl)c2)S3)CC1`: the inhibition was 90.6% (active).

On to `C[C@@H]1CN([C@H](C)CO)C(=O)CCCn2nncc2CO[C@@H]1CN(C)S(=O)(=O)c1cccc(C#N)c1`, for which the inhibition is 13.2% (inactive). With `OCCN1CCN(CCO)C1=S` the figure was 9.5% (inactive); with `CCOCCc1c(O)nc(SCC(=O)NCc2ccco2)[nH]c1=O`, 11% (inactive). With `C/C(N)=C(/C#N)C(=O)COC(=O)C1CCN(C(=O)c2ccc(Cl)cc2)CC1` the figure was 8.64% (inactive); with `Cc1c(CCC(=O)O)c(=O)oc2cc3occ(-c4ccccc4)c3cc12`, 63.2% (active); with `CCCNC(=O)c1ccccc1NC(=O)CSCc1ccc(OC)cc1`, 19% (inactive).

The record behind these values is PubChem BioAssay AID624352 (Sanford-Burnham Center for Chemical Genomics, 2012).
